Most compounds without a hit are left out; they make up all but 4.7% or so of the library.
Mtb FBA inh – Mtb FBA enzyme inhibitors, primary screen, biochemical, fluorescence, strain H37Rv; Fructose-bisphosphate aldolase (Mycobacterium tuberculosis (strain ATCC 25618 / H37Rv)), …; purified M. tuberculosis FBA, fluorescence read-out; inhibition, % at 1 µM; 360,000 tested, 2.3% active; AID 588726, 2011;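 note: 0% = vehicle and 100% = reference inhibitor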
Target sequence (P9WQA3 whole entry, looked up): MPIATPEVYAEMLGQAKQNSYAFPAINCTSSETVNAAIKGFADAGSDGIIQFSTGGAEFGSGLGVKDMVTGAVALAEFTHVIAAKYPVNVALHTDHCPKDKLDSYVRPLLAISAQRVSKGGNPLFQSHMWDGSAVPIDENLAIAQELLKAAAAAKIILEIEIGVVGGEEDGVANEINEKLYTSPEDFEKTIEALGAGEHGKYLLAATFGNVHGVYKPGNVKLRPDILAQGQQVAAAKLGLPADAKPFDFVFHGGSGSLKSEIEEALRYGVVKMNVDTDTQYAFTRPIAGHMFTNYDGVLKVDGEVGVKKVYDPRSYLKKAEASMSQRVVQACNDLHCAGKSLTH
RecA intein inh – Mtb RecA intein splicing inhibitors, primary screen, biochemical, fluorescence, HTS; cell-free RecA intein splicing; inhibition, % (concentration not given with the values); 290,000 tested, 0.75% active; in the data active = inhibition above about 30%;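 note: 0% = vehicle wells and 100% = reference inhibitor control wells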
GDH-TPI counter-1 – GDH-TPI coupling enzyme inhibitors, primary screen, artefact control for M. tuberculosis FBA inhibitor project, biochemical, absorbance, full deck; inhibition, % at 4.8 µM; GDH-TPI coupled enzyme counterscreen, NADH absorbance; 360,000 tested, 1.2% active; in the data active = inhibition above about 30%;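 note: 0% = DMSO wells and 100% = wells lacking the enzyme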
CCHF vOTU inh – CCHFV vOTU protease inhibitors, primary screen, biochemical, Pep-AMC substrate, fluorescence; Crimean-Congo hemorrhagic fever virus L polyprotein viral ovarian tumor (vOTU) protease …; inhibition, % at 11.5 µM; 370,000 tested, 0.55% active; AID 651958, 2012; in the data active = inhibition above about 30%; note: 0% = vehicle wells with enzyme and 100% = no enzyme wells
SARS 3CLpro inh – SARS-CoV 3CLpro protease inhibitors, primary screen, biochemical, quenched FRET; Replicase polyprotein 1ab (Severe acute respiratory syndrome coronavirus), P0C6X7; recombinant SARS-CoV 3CLpro, quenched FRET peptide cleavage; inhibition, % at 6 µM; 290,000 tested, 0.14% active; AID 1706, 2009; in the data active = inhibition above about 12%
DUSP3 inh – VHR1 phosphatase inhibitors, primary screen, biochemical, absorbance, uHTS; 290,000 tested, 0.52% active; Dual specificity protein phosphatase 3 (Homo sapiens), P51452; inhibition, % at 13.3 µM; recombinant VHR phosphatase, pNPP absorbance; in the data active = inhibition above about 50%
Target sequence (P51452 whole entry, looked up): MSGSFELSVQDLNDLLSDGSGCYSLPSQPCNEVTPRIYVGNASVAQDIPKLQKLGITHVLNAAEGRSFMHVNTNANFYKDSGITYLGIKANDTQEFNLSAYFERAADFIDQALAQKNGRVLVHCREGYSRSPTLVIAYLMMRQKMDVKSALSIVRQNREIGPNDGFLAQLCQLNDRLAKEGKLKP
Mtb FBA confirm – M. tuberculosis aldolase blockers, biochemical, fluorescence, strain H37Rv, confirmation | shares compounds with Mtb FBA inh | purified M. tuberculosis FBA, fluorescence read-out | inhibition, % at 1 µM | 5,600 tested, 78% active | AID 651616, 2012;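 note: 0% = vehicle wells and 100% = reference inhibitor wells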
GDH-TPI counter-2 – GDH-TPI coupling enzyme inhibitors, artefact control for M. tuberculosis FBA inhibitor project, biochemical, fluorescence, high throughput | shares compounds with Mtb FBA inh | GDH-TPI coupled enzyme counterscreen | inhibition, % at 1 µM | 5,600 tested, 81% active | AID 652141, 2013; in the data active = inhibition above about 10%
Starred values were filed as active, the others as inactive; / = no result shown; + = active, no number. Cut-off read from the data, not from the text of the source, unless noted: active = inhibition above about 27%; inactive = the rest.

SMILES | Mtb FBA inh | RecA intein inh | GDH-TPI counter-1 | CCHF vOTU inh | SARS 3CLpro inh | DUSP3 inh | Mtb FBA confirm | GDH-TPI counter-2
CC1(C)Cc2c(c(-c3ccco3)nc3sc4c(NCCO)ncnc4c23)CO1 | 44* | -2 | 30 | -17 | -1 | 15 | 135* | 101*
COCc1cc(C)nc(SC)c1C#N | 1 | 1 | 9 | 9 | -3 | 7 | / | /
Cn1cnc(S(=O)(=O)Nc2ccccc2C(=O)NCC2CC2)c1 | 29* | -1 | 1 | -16 | -2 | 21 | 82* | 64*
CCOC(=O)c1c[nH]c2c(C(F)(F)F)cccc2c1=O | 5 | 0 | 5 | -7 | 5 | 22 | / | /
O=[N+]([O-])c1cccc2ccc(/C=C/c3ccc(Cl)cc3)nc12 | -2 | -14 | 20 | -12 | 1 | 18 | / | /
O=C1/C(=C/c2ccccc2F)SC(=S)N1CCC(=O)N1CCCCC1CCO (stereo unspecified) | 0 | 22 | 17 | 17 | 5 | -4 | / | /
N#Cc1cnn2c(-c3ccccc3)ccnc12 | 66* | 1 | 6 | -80 | 5 | 18 | + | +
CN(C)c1ccc(C(=O)NCCc2ccccc2-c2ccccc2CCC(=O)NCc2ccccc2)cc1 | / | / | / | 2 | / | / | / | /
Cn1cc(-c2ccc(Cl)cc2)cc(C#N)c1=O | 56* | -4 | 5 | -44 | 0 | 19 | 23 | 17*
Cc1ccc2cc(-c3noc(C(C)(C)C)n3)c(=O)[nH]c2c1 | 30* | -6 | 15 | -3 | -4 | 12 | 65* | 58*
Cc1ccc(-c2cc(C(=O)OCC(=O)NC3CC3)c3ccccc3n2)cc1 | 37* | / | 9 | -4 | / | / | 95* | 81*
COc1cc2[nH]c(=S)nc(NCC3CCCO3)c2cc1OC (stereo unspecified) | 75* | -1 | 22 | -1 | 3 | 31 | 83* | 61*
CC1(C(=O)NCc2cccc(Cl)c2)Cc2c(-c3ccc4c(c3)OCO4)ccnc2O1 (stereo unspecified) | 30* | / | 10 | 15 | / | / | 19 | 21*
COc1cccc2cc(-c3ccccc3)c(=O)oc12 | 3 | 0 | -1 | 6 | 2 | 1 | / | /
O=C(COc1ccccc1[N+](=O)[O-])N(Cc1cccc(Br)c1)C1CCS(=O)(=O)C1 (stereo unspecified) | 2 | 1 | 7 | 17 | 12 | -10 | / | /
O=C(O)Cn1c(-c2ccccn2)nc2ccccc21 | 56* | -2 | 11 | -8 | 0 | -11 | -4 | -8
OC(CNC1CCCCC1)CON=C1CCSc2c(Cl)cccc21 (stereo unspecified) | 0 | / | -2 | -3 | / | / | / | /
O=C(COc1ccc(-c2nnco2)cc1)Nc1ccc(C(F)(F)F)cc1 | -4 | -1 | 3 | 7 | / | / | / | /
Cc1cccn2c(=O)c3cc(C(=O)N4CCCC(C)C4)sc3nc12 (stereo unspecified) | 22 | -11 | 21 | 8 | -9 | 25 | / | /
COc1ccc2c(c1)nc(-c1cccc(Br)c1)c(=O)n2C(c1ccccn1)c1nc2ccccc2[nH]1 (stereo unspecified) | 53* | / | / | -18 | / | / | 68* | 47*
CCOC(=O)N1CCC(NC(=O)C2CCN(c3ccc(N4CCOCC4)nn3)CC2)CC1 | 31* | -6 | 13 | / | -1 | 10 | 123* | 107*
COC(=O)[C@]12C[C@H](CC(=O)N3CCOCC3)C(=O)N(Cc3ccco3)C1=C[C@H](C1CCCC1)O[C@@H]2C | / | / | / | -9 | / | / | / | /
COc1cc2c(cc1NC(=S)Nc1ccccc1C)oc1ccccc12 | 111* | 1 | 36* | -17 | 6 | -12 | 56* | 43*
CCOC(=O)c1ccc(OCC2NCCc3cc(OC)c(OC)cc32)cc1 (stereo unspecified) | -1 | 0 | 1 | 3 | -9 | 18 | / | /
COC(=O)c1ccc(-c2nc(CN3CCC(C(=O)N4CCOCC4)CC3)c(C)o2)cc1 | 48* | -1 | -3 | / | 2 | 6 | 47* | 37*
SMILES | Mtb FBA inh | RecA intein inh | GDH-TPI counter-1 | CCHF vOTU inh | SARS 3CLpro inh | DUSP3 inh | Mtb FBA confirm | GDH-TPI counter-2
CN(C(=O)COC(=O)CCCN1C(=O)c2cccc3cccc(c23)C1=O)C1CCS(=O)(=O)C1 (stereo unspecified) | 29* | -1 | 13 | -8 | / | / | 144* | 100*
O=C1CCC(C(=O)OCc2cc(=O)oc3ccc4ccccc4c23)=NN1 | 31* | -2 | 22 | -54 | 1 | 13 | 91* | 62*
Cc1cc(NC(=O)NCc2ccccc2)c(=O)n(Cc2ccc(F)cc2)c1 | 28* | -40 | 15 | 5 | 2 | 35 | 98* | 83*
COc1cccc(/C=N/NC(=O)Cn2cnc3c2c(=O)n(C)c(=O)n3C)c1OC | 30* | -4 | -3 | -18 | -1 | -24 | 2 | -2
O=C(N/N=C/c1ccncc1)c1cccc(N/N=C/c2ccncc2)c1 | -3 | -1 | 16 | 12 | -4 | 13 | / | /
O=C(Cn1c2c(c(-c3ccccc3Cl)cc1=O)CCC2)NCC1CCCO1 (stereo unspecified) | 11 | 2 | 18 | -16 | -2 | -8 | / | /
COc1ccc(CNC(=O)C23CC4CC(CC(Br)(C4)C2)C3)cc1 | 54* | 1 | 5 | 1 | 3 | 43 | 71* | 40*
COc1cc(CN2CCNC(=O)C2CC(=O)NC2CCC2)cc(OC)c1 (stereo unspecified) | -1 | -1 | -8 | -10 | 3 | 11 | / | /
CCn1c(-c2cc(-c3ccc(OC(C)C)cc3)nc3ccccc23)n[nH]c1=S | 83* | 9 | 16 | / | 4 | 31 | -1 | 0
N=c1c(C(=O)NC2CCCCC2)cc2c(=O)n3ccccc3nc2n1Cc1ccc(F)cc1 | 40* | -173 | 4 | -33 | 4 | 2 | 70* | 51*
COc1ccc(NS(=O)(=O)c2cc(N=Nc3c(O)[nH]c(=O)[nH]c3=O)ccc2OC)cc1Br | -9 | / | 30 | 15 | / | / | / | /
O=C(COc1cc2oc(=O)c3c(c2cc1Cl)CCCC3)N1C[C@H]2C[C@@H](C1)c1cccc(=O)n1C2 | 35* | -3 | 21 | -12 | 3 | -15 | 122* | 87*
CN(C)c1ccc(P(=O)(OC2CCCCC2)C(O)c2ccccn2)cc1 (stereo unspecified) | 68* | 1 | 7 | 10 | 6 | -3 | 73* | 79*
O=C1CS/C(=C/C(=O)c2cccc(Cl)c2)N1 | 2 | 3 | 17 | 0 | -4 | 20 | / | /
